Test results reported in PubChem BioAssay.
Several values for one entry are separate records, joined by “and”; a condition that tells them apart may be missing. Identical values can stand only once. More than one record can exist for a structure, and the calls need not agree. Activity calls are given as the source filed them. Unless noted, no stated cut-off is given here; in the data, active means parasite load remaining mostly below about 12% (no sharp cut-off); inactive means mostly above about 10%.

Assays:
[1] = yeast 75Q aggregation reduction – 75Q-TubU reporter (AID 1593); settings: Yeast 75Q polyglutamine aggregation reporter
[2] = blockers of cytochrome c efflux from mitochondria – biochemical, purified mitochondria (AID 1603); settings: stronger effect = lower value;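 further: mouse liver mitochondria challenged with calcium chloride; signal normalized to the plate average as 100%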
[3] = polyglutamine aggregate formation blockers (AID 1604); settings: polyglutamine-induced protein aggregation inhibition assay; stronger effect = higher value; tested at 2.5 µM
[4] = P. berghei load reduction in hepatocytes – cell-based, HepG2, luciferase luminescence, HepG2 viability, primary screen (AID 624349);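 further: 100% = mean of DMSO negative control wells on the same plate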; settings: P. berghei liver stage in HepG2, luciferase luminescence, concentration not given here; parasite load remaining: stronger effect = lower value; viability: measured here: HepG2 viability without parasites
[5] = Wnt pathway potentiators raising nuclear beta-catenin – imaging, WNT3A-conditioned medium, mouse C2C12, NPC library, primary screen (AID 1117326; in the data active means nuclear beta-catenin stimulation mostly above about 4.2%, no sharp cut-off; inactive means mostly below about 10%); settings: stronger effect = higher value
[6] = stimulators of insulin release from INS-1E, primary screen, cell-based, 5 mM glucose, NPC library (AID 1117329;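 active means compound raises insulin release from rat beta cells at 5 mM glucose, no numeric limit stated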); settings: rat INS-1E insulin secretion, at 10 µM, stronger effect = higher value
[7] = growth inhibition of GSK3B-pretreated HCT116 cells – cell-based, CellTiter-Glo, 0.2 to 20 µM (AID 1117336;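 active means compounds lowering colon cancer cell viability after pretreatment blocking the GSK3B kinase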); settings: HCT116 viability after GSK3B inhibitor, at 20 µM, stronger effect = higher value
[8] = inhibition of endothelial tube formation, primary screen, imaging, VEGF stimulated, CD31 staining, tube area, NPC library (AID 1117340;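 active means compound that reduces growth-factor-driven endothelial tube area in a mixed cell culture, no cutoff stated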); settings: VEGF-stimulated ADSC/ECFC co-culture, at 10 µM, stronger effect = higher value
[9] = GLP1 release stimulators, primary, NCI-H716, NPC library (AID 1117341;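 active means compound raises GLP1 secretion from the human gut endocrine cells, with no numeric limit stated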); settings: NCI-H716 cells, at 10 µM, stronger effect = higher value
[10] = HCT116 colon cancer cell growth inhibition, primary screen, CellTiter-Glo luminescence, NPC library (AID 1117342;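 active means compounds that lower survival of HCT116 colon cancer cells in the luminescence readout, no numeric limit stated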); settings: at 20 µM (top of the series)
[11] = reduced SW480 viability measured with CellTiter-Glo, NPC library, primary (AID 1117343;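 active means compounds that lower viability of the colon cancer cells in the luminescence readout, with no numeric limit stated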); settings: CellTiter-Glo luminescence; at 20 µM (top of the series)
[12] = NPC library primary testing for decreased DLD-1 cell viability via CellTiter-Glo (AID 1117346;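 active means compounds that lower survival of DLD-1 colon cancer cells in the luminescence readout, no cutoff given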); settings: DLD-1 viability, CellTiter-Glo luminescence; at 20 µM (top of the series)
[13] = biological target: 6-phosphogluconate dehydrogenase, decarboxylating (Homo sapiens) (UniProt P52209); assay: inhibition of human phosphogluconate dehydrogenase – biochemical, recombinant enzyme, NADPH absorbance, primary screen (AID 1159550;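 active means at least 20% inhibition of 6-phosphogluconate dehydrogenase activity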); settings: recombinant 6PGD, NADPH absorbance 341 nm; at 10 µM; stronger effect = higher value
[14] = EMT-state selective cytotoxicity in co-culture – imaging, PC-3E GFP, TEM4-18 mCherry, primary screen (AID 1345086;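 active means compounds killing one labelled cell type while sparing the other, by normalised counts and ratio limits, not self-fluorescent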;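 on all read-outs here: cells exposed to compound for 72 h before imaging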;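 on red/green cell ratio (normalised): normalised mesenchymal count divided by normalised epithelial count so high means epithelial killing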); settings: PC-3E GFP / TEM4-18 mCherry co-culture, imaging cell counts, at 1 µM; for red/green cell ratio (normalised): actives lie on both sides
[15] = tested on: Aerobactin synthetase IucA (Klebsiella pneumoniae hvKP1); assay: IucA enzyme inhibition, primary screen, biochemical, Spectrum library (AID 1346200; call rule not given here;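 further: 100% = wells without compound and 0% = wells lacking enzyme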); settings: malachite green pyrophosphate, A620, at 8 µM, stronger effect = lower value
[16] = viability loss with induced miR-34 in A549 – imaging, A549 dox-inducible miR-34, nuclei and caspase counts, primary screen (AID 1347080;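 active means compounds whose cell count with miR-34 switched on is under 0.7 times the count with it off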); settings: A549 miR-34 inducible, Hoechst nuclei count, 48 h
[17] = MELAS cybrid and Rieske KO viability enhancers – cell-based, MELAS cybrids, Rieske KO mouse fibroblasts, CellTiter-Glo, primary screen (AID 1508586;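 active means mean z-score across replicates of 1.96 or higher in either the MELAS or the Rieske mutant cell line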;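 further: z relative to plate mean and SD of compound and empty wells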); settings: low glucose
[18] = biological target: NAD(+) hydrolase SARM1 (Homo sapiens) (UniProt Q6SZW1); assay: blocking NAD cleavage by SARM1 SAM-TIR – cell lysate, NAD-Glo luminescence (AID 1508614;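 active means compound whose remaining NAD level is above about 45 nM, limit read from the data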); settings: SAM-TIR HEK293T lysate NADase, at 1 µM, stronger effect = higher value
[19] = biological target: Mitogen-activated protein kinase 7 (Homo sapiens) (UniProt Q13164); assay: Gal4-ERK5 driven luciferase induction – cell-based, HTS, primary screen (AID 1508626;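 active means luciferase signal above three times the same-plate solvent-only control wells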;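 further: luciferase driven by Gal4-ERK5 fusion binding five Gal4 sites before minimal TATA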); settings: HeLa Gal4-ERK5 transactivation, 18 h, at 5 µM, stronger effect = higher value
[20] = galactose survival enhancers in mitochondrial complex I cybrids – cell-based, galactose medium, ATP luminescence, primary screen (AID 1645843;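 active means z-score of at least 1.8 in each of two replicates, scored against plate mean and spread of sample wells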;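 further: positive z means more ATP and so rescue of galactose-driven cybrid death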); settings: complex I mutant cybrid cells, 72 h, stronger effect = higher value
[21] = measured here: epithelial PC-3E GFP cell survival
[22] = measured here: mesenchymal TEM4-18 mCherry cell survival
[23] = measured here: relative caspase fold change +Dox/-Dox
[24] = measured here: total cells with miR-34 induction, stronger effect = lower value
[25] = measured here: total cells without miR-34 induction
[26] = MELAS cybrid survival, CellTiter-Glo 48 h, stronger effect = higher value
[27] = Rieske KO mouse fibroblast survival, CellTiter-Glo 72 h

Sequence of Mitogen-activated protein kinase 7 (Homo sapiens) (Q13164 whole entry, looked up, the tested form may be a part): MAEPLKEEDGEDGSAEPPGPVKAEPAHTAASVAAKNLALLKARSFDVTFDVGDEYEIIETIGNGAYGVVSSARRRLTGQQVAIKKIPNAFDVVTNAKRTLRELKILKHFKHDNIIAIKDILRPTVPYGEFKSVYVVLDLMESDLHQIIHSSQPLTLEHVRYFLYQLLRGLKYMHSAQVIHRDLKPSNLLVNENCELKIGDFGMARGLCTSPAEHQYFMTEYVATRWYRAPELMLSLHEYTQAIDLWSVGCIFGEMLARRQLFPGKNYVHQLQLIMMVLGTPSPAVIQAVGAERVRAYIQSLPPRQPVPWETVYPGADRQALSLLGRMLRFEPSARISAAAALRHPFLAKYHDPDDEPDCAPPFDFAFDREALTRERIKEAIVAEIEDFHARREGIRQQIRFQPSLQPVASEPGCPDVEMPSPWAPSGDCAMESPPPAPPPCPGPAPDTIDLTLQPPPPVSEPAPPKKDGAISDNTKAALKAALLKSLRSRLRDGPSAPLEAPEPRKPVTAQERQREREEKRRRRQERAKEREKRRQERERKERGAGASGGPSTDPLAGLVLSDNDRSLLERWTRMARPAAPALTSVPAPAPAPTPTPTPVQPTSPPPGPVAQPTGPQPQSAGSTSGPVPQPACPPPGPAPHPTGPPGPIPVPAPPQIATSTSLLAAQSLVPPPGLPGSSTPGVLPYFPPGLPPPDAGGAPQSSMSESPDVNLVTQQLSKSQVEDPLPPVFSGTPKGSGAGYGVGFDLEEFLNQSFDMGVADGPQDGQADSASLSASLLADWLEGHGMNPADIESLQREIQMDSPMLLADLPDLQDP
Sequence of 6-phosphogluconate dehydrogenase, decarboxylating (Homo sapiens) (P52209 whole entry, looked up): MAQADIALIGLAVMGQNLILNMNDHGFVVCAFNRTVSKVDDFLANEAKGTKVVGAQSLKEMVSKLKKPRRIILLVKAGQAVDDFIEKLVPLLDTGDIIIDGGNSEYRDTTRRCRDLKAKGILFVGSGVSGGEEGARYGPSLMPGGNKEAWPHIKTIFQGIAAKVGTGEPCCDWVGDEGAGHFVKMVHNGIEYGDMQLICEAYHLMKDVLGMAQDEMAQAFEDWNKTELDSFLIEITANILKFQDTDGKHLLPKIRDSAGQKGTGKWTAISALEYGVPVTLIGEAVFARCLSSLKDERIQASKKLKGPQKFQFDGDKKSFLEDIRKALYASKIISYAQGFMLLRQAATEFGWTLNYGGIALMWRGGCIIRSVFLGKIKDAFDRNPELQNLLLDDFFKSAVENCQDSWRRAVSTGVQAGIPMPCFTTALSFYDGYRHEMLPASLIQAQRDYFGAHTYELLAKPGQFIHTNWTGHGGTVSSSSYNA
Sequence of NAD(+) hydrolase SARM1 (Homo sapiens) (Q6SZW1 whole entry, looked up, the tested form may be a part): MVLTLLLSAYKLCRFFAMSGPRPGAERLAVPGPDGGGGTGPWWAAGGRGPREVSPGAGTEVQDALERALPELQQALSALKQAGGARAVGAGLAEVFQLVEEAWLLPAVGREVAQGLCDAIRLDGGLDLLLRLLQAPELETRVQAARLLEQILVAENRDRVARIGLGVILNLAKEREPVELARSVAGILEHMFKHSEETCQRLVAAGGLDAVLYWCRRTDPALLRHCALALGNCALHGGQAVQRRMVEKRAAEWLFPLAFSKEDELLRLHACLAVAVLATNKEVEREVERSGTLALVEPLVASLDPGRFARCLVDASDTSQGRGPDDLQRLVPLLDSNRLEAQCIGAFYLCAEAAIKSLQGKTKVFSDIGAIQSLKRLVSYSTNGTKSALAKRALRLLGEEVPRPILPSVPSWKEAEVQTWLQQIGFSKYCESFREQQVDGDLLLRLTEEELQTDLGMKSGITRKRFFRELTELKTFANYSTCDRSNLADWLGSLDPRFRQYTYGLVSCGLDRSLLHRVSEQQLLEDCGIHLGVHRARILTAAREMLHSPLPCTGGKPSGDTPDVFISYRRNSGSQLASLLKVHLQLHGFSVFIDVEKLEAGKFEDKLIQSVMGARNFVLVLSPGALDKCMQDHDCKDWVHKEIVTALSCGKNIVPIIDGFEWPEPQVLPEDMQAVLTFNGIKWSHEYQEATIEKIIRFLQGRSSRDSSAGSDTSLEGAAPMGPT

C[C@@H]1C[C@@H]([C@H](O)CC2CC(=O)NC(=O)C2)C(=O)[C@@H](C)C1
score [1]: 0.04 | cytochrome c release ratio [2]: 1.07 | inhibition of aggregation [3]: 91.3% | parasite load remaining [4]: -0.1% (active) and 5.12% (inactive) and 0% (inactive) | viability [4]: 87.3% and 76.3% and 87.1% | nuclear beta-catenin stimulation ([5]; at 10 µM): 28.9% (inactive) | nuclear beta-catenin stimulation ([5]; stimulation, at 2 µM): 25.8% | insulin secretion stimulation [6]: -1% (inactive) | viability decrease [7]: 88.7% (active) | tube area decrease [8]: 103% (active) | GLP1 secretion stimulation [9]: -4.7% (inactive) | inhibition of viability [10]: 78.7% (active) | viability decrease (inhibition) [11]: 68.4% (active) | viability decrease (inhibition) [12]: 67.6% (active) | inhibition [13]: -13.3% (inactive) | red/green cell ratio (normalised) [14]: 0.97 (inactive) | normalised cell number [14, 21]: 0.98 | normalised cell number [14, 22]: 0.96 | activity remaining [15]: 112% (inactive) | fold change ([16]; stronger effect = lower value): 1.05 (inactive) and 0.852 (inactive) | fold change [16, 23]: 1.03 and 1.84 | cell count [16, 24]: 2100 and 2650 | cell count [16, 25]: 1990 and 3110 | z-score [17, 26]: -0.121 | z-score [17, 27]: 4.57 | remaining NAD [18]: 10 nM (inactive) | luciferase signal [19]: 20 AU (inactive)

Clc1ccc(CO/N=C(\Cn2ccnc2)c2ccc(Cl)cc2Cl)c(Cl)c1
parasite load remaining [4]: 88.3% (inactive) and 30.5% (inactive) and 1.97% (inactive) | viability [4]: 76.2% and 91.5% and 53% | nuclear beta-catenin stimulation ([5]; at 10 µM): 27.8% (inactive) | nuclear beta-catenin stimulation ([5]; stimulation, at 2 µM): 3.3% | insulin secretion stimulation [6]: -0.7% (inactive) | viability decrease [7]: 101% (active) | tube area decrease [8]: 109% (active) | GLP1 secretion stimulation [9]: 25.7% (active) | inhibition of viability [10]: 101% (active) | viability decrease (inhibition) [11]: 141% (active) | viability decrease (inhibition) [12]: 103% (active) | inhibition [13]: -14.7% (inactive) | red/green cell ratio (normalised) ([14]; counts scaled to control wells, 1 = unselective): 1.02 (inactive) | normalised cell number [14, 21]: 1.03 | normalised cell number [14, 22]: 1.05 | activity remaining [15]: 128% (inactive) | fold change ([16]; stronger effect = lower value): 0.851 (inactive) | fold change ([16]; stronger effect = lower value, cell number ratio, induced over uninduced): 1.12 (inactive) | fold change [16, 23]: 1.03 and 1.16 | cell count [16, 24]: 7740 and 6080 | cell count [16, 25]: 6900 and 7140 | z-score [17, 26]: -0.195 (inactive) and 0.269 (inactive) | z-score [17, 27]: 0.707 and 1.28 | remaining NAD [18]: 10 nM (inactive) | luciferase signal [19]: 52 AU (inactive) | z-score [20]: -2.53 (inactive)

O=C(O)CCCc1ccc(N(CCCl)CCCl)cc1
score [1]: -0.24 | cytochrome c release ratio [2]: 1.24 | inhibition of aggregation [3]: 81.4% | nuclear beta-catenin stimulation ([5]; at 10 µM): 3.6% (inactive) | nuclear beta-catenin stimulation ([5]; stimulation, at 2 µM): -1.1% | insulin secretion stimulation [6]: -0.1% (inactive) | viability decrease [7]: 49.8% (inactive) | tube area decrease [8]: 87% (active) | GLP1 secretion stimulation [9]: -0.8% (inactive) | inhibition of viability [10]: 8.83% (inactive) | viability decrease (inhibition) [11]: 3.9% (inactive) | viability decrease (inhibition) [12]: 2.6% (inactive) | inhibition [13]: -1.4% (inactive) | red/green cell ratio (normalised) [14]: 0.75 (inactive) | normalised cell number [14, 21]: 1.2 | normalised cell number [14, 22]: 0.9 | activity remaining [15]: 115% (inactive) | z-score [17, 26]: -0.116 (inactive) and 0.451 (inactive) | z-score [17, 27]: -0.284 and -0.412 | remaining NAD [18]: 10 nM (inactive) | luciferase signal [19]: 144 AU (inactive) | z-score [20]: -0.065 (inactive) and 0.565 (inactive)
